Laboratory results published in the supplement of paper PMC3334620.
The full ranking holds about 33,000 sequences; the median of “E-score (-0.5 to 0.5)” is about -0.0014, and the highest 2% start at about 0.25. What follows is part of a selection rich in the highest values, with near analogues and random picks from the rest.

Molecular target: T1, Cad1 (UniProt P24813)
T1 sequence: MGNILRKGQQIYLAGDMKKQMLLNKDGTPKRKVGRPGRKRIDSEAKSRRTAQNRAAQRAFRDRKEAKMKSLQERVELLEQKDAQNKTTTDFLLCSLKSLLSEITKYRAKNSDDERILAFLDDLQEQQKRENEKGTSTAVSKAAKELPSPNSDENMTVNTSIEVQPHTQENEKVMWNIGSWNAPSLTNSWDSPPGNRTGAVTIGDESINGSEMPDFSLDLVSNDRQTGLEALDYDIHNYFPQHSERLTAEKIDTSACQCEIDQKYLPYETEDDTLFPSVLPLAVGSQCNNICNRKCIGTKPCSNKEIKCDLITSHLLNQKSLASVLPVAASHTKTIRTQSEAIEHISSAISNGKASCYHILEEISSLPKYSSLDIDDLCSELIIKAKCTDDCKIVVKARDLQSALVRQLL
Experiment: PBM E-score (8-mer binding enrichment) (E-score (-0.5 to 0.5)); higher = stronger / more preferred TF binding
Conditions: protein concentration: 100 nM; construct: GST-full length
Method: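 Universal 'all 10-mer' protein binding microarrays (Agilent AMADID 015681) probed with GST-tagged S. cerevisiae TFs (full-length or DBD) made by in vitro transcription/translation (PURExpress), about 100-200 nM. Bound TF was detected with fluorescent anti-GST. Each ungapped 8-mer (which stands for itself and its reverse complement) is scored by the PBM enrichment score (E-score), a modified Wilcoxon-Mann-Whitney statistic from -0.5 to +0.5, computed with the Universal PBM Analysis Suite. Scale: above 0.35 generally sequence-specific binding.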

Sequence	PBM E-score
CTGAGGGA	-0.0379
AAATATAC	-0.0915
ACATTATG	0.0893
ATCCGGGG	-0.0124
ATATATAA	0.32
AATTAATA	0.432
ATGAAAAA	0.27
ACTAATTA	0.377
ATTATGTC	0.181
AGCGCGGC	0.0398
GGTAGTAA	-0.0434
CCTAGACC	-0.179
AGAGCGTG	-0.0848
AGTACGCC	-0.293
AATATCCT	-0.0122
AAGCCTCG	-0.00547
CCATCATA	-0.27
AAGTCGAT	0.0428
CCTAATAG	-0.0644
ACAAATGT	0.0516
CTGGCTGC	-0.0751
ATTTGTAG	0.0654

Sequence	PBM E-score
AGGGCACA	-0.116
CACTAATA	0.183
AAATTACC	0.081
AGTTCATA	0.101
GACTACGA	-0.0382
CATAACTC	-0.0187
GTCAGCAA	0.295
AATAAGAT	0.039
AATATTCT	0.126
CTATCAAA	0.0734
CTAACGGC	0.00942
AATATTAG	0.213
CTAATTAC	0.199
GACAGCGC	0.14
AAAAGAAG	0.0683
GATGCAGA	0.146
ATGGTCGC	-0.127
ATGAAAAT	0.0649
CACAATTA	0.00794
TACAAATA	0.185
CATGCATG	0.252
CTCAACGA	-0.0873

Sequence	PBM E-score
GTATCATA	0.288
AAATGATC	-0.133
CAATTCGA	-0.0688
TCTGAGCA	0.0835
TGTATTAA	-0.00939
CGCTACTC	0.0265
GCAACGAA	0.275
ACCTAATC	0.259
AGAATTCT	0.278
AAAATTCG	0.201
ATTCCGGG	0.122
ATTTCCGC	0.123
ACACCAAA	0.254
ATACTACA	0.264
ATCGGATA	0.276
CGGAGGTA	-0.0635
ATTAGTTA	0.362
GACATATA	0.0919
AGCGTGAG	-0.0272
CGATCGCA	0.169
CGAACAAG	0.128
GCAGCGGA	-0.0753

Sequence	PBM E-score
CCGGTTAG	0.0658
ATACTCTG	0.0457
AATCGCGT	0.107
AACCCCAA	0.113
AATTAATC	0.227
AAAAGTAA	0.265
GCGCGCAC	0.218
ATGTGGCC	-0.0491
CGTGATTC	-0.021
CTTTAATA	0.218
AACCTCAC	-0.112
GCTTACCA	0.255
CGTACACG	0.0454
ATAATATA	0.227
GATCGCGA	0.132
ACTTAGTA	0.213
ACGCGCTA	0.109
ACTTACAT	0.0914
AATGGACT	0.0697
ACGATCGG	0.0625
ATCGTGCA	0.166
